Source: PubChem
SARS PLP yeast – qHTS of Yeast-based Assay for SARS-CoV PLP; S. cerevisiae expressing SARS-CoV PLpro, growth rescue; AID 485353, 2010; Potency, µM (doses to about 32.9 µM), for inactives: at the top dose activity, positive = growth rescue, usual class: activators; 0.19% of 330,000 active; calls by dose curve; note: 0% is about no effect; nearly all actives have a fitted effect of over 55% in size
Pf growth 96h – Primary qHTS for delayed death inhibitors of the malarial parasite plastid, 96 hour incubation. P. falciparum luciferase reporter growth, 96 h. Potency, µM (top dose mostly 28.7 µM), inactives show at the top dose activity change, negative = inhibition, usual class: inhibitors. 6.9% of 320,000 active. AID 504834, 2011; note: % is set by controls: 0 for no effect and ±100 for the full control effect
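P. falciparum expressing integrated firefly luciferase grown in erythrocytes (2% hematocrit, 0.05% parasitemia final) with compounds for 96 hours at 37 C, 5% CO2. Growth inhibition read as loss of luminescence after adding luciferase detection reagent.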
NS1 inh – qHTS Assay for Inhibitors of Influenza NS1 Protein Function. Potency, µM (series often up to 46.1 µM), for the others: at the top dose activity, positive = more growth. 0.4% of 270,000 active. AID 2326, 2010; calls by dose curve; note: actives are rising curves; nearly all actives have a fitted effect of over 50% in size
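Compounds were scored for reversing the slow growth caused by influenza A NS1 in S. cerevisiae, measured by optical density at 600 nm. Assay medium contained 2% galactose at pH 6.0; NS1-free yeast of the same strain were the positive control.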
Pf growth 48h – Primary qHTS for delayed death inhibitors of the malarial parasite plastid, 48 hour incubation | P. falciparum luciferase growth in erythrocytes, 48 h | Potency, µM (top dose mostly 28.7 µM), for the others: top-dose activity change, negative = inhibition, most hits filed as inhibitors | 5.9% of 310,000 active; note: % is set by controls: 0 for no effect and ±100 for the full control effect
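First compound was added to culture medium, then infected red cells at 0.1% parasitemia and 2% hematocrit (final). After incubation at 37 C under 5% CO2, luciferase detection reagent was dispensed and light output recorded.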
Numbers without * were called inactive; ? = inconclusive; . = not tested or not shown; [ ] = dose if it differs, or a comment. Only some compounds are listed: those with a hit (about 10% of all), similar ones and a draw of the others. Unless noted, calls come from the whole dose curve; as a rule, active = well fitted inhibition curve with a large enough effect; inconclusive = small, poorly fitted or top-dose-only effect, or another doubt; inactive = no such curve, though single readings can be large or run the other way. Potency is the fitted concentration of half-maximal effect.

SMILES	SARS PLP yeast	Pf growth 96h	NS1 inh	Pf growth 48h
COc1ccc(S(=O)(=O)Nc2cc3c(C(C)=O)c(C)oc3c3ccccc23)cc1	11%	?	15%	.
CNC(=O)C1CC(=O)N(c2ccc(OCC(=O)NCc3ccccc3)cc2)C1 (stereo unspecified)	1%	86%	29%	4%
C[C@@H]1[C@@H](C)N1C[C@H](O)Cn1ccnc1[N+](=O)[O-] (stereo partly specified)	.	.	3%	.
Cc1ccc(C2CC(c3ccccc3OC(F)F)Nc3ncnn32)cc1 (stereo unspecified)	0%	.	4%	12µM*
COc1cc(S(=O)(=O)N2CCC(O)(c3cccc(C(F)(F)F)c3)CC2)ccc1-n1cnnn1	0%	?	2%	10µM*
O=c1c2ccccc2c(C=NCCCN2CCOCC2)c(O)n1Cc1ccc2c(c1)OCO2	2%	?	.	?
COc1ccccc1N1CCN(C(=O)c2ccccc2N(C)S(=O)(=O)c2ccc(C)cc2)CC1	-6%	?	-16%	10µM*
Cc1ccccc1CN(C)C(=O)CNC(=O)c1ccc2ccccc2c1	-1%	-9%	-11%	-37%
CCOc1cccc(Nc2cc3n(c(=O)n2)CCc2cc(OC)c(OC)cc2-3)c1	7%	3.7µM*	7%	?
C/C(=N\Nc1nc(-c2ccc(C)cc2)nc2ccccc12)c1ccc([N+](=O)[O-])cc1	7%	2.1µM*	-13%	0%
COc1ccccc1N1CCN(C(=O)c2ccccc2NC(=O)C2CCCCC2C(=O)O)CC1 (stereo unspecified)	9%	7.4µM*	24%	15%
Cc1ccc(CNC(=O)C2CCC(=O)N(CCc3ccc(Cl)cc3)C2)cc1 (stereo unspecified)	3%	9.3µM*	-12%	-12%
O=C(CN1C(=O)NC2(CCCCCC2)C1=O)N1CCCCC1	-8%	-11%	.	-8%
COc1ccccc1C(=O)Nc1ccc2c(c1)CC1(C(=O)N(C)C(=O)N(C)C1=O)C1CCCN21 (stereo unspecified)	2%	2.6µM*	13%	?
Cc1ccc(C)c(N2CCN(C(=O)CCCOc3cc(=O)n(C)c4ccccc34)CC2)c1	1%	.	-69%	?
O=C(NNc1cccc(Cl)n1)C(F)(F)F	1%	2.3µM*	.	12µM*
CC(C)(C)OC(=O)N/N=C\C=C\c1ccc2c(c1)OCO2	-4%	3.7µM*	-6%	141%
CSc1cccc(NC(=O)c2cc(S(=O)(=O)N3CCc4ccccc43)cn2C)c1	-11%	?	3%	?
CCN(CC)C(=O)c1ccc(N2C(=O)C3CC=C(Cl)CC3C2=O)cc1 (stereo unspecified)	2%	-4%	-11%	8%
COc1cc(Cl)c(C)cc1NC(=O)COc1ccc(C)nc1[N+](=O)[O-]	-3%	-4%	.	36%
O=Cc1cccn1-c1ccc(O)cc1	-1%	-22%	-3%	11%
O=C(C[n+]1ccc(C(=O)NCc2ccccc2)cc1)c1ccc2c(c1)OCCO2	1%	12%	10%	6%
COc1ccc2c(c1OC)C(=O)N(c1ccc(OCc3ccccc3)cc1)C2=O	0%	-9%	1%	14%[0.00184 µM]
COc1ccc(C2CC(c3ccccc3)=NN2S(=O)(=O)c2ccccc2)c(OC)c1 (stereo unspecified)	10%	0%	7%	?
CCOC(=O)c1ccc(NC(=S)NCCc2ccc(OC)c(OC)c2)cc1	-1%	10µM*	-1%	?
SMILES	SARS PLP yeast	Pf growth 96h	NS1 inh	Pf growth 48h
COc1ccccc1NC(=O)CSCc1nc2ccccc2[nH]1	27%	12µM*	1%	?
C[C@H](NC(=O)[C@H](Cc1ccccc1)NC(=O)c1cc2cc(Cl)ccc2n1C)C(=O)O	1%	11%	4%	17%
CN(Cc1nccn1C)C(=O)c1ccc2nc(Cc3ccccc3F)oc2c1	2%	?	2%	2%
COc1cc(OC)cc(-c2c(-c3cccs3)c3cc(-c4ccc5[nH]ccc5c4)ccc3n2C)c1	2%	2.3µM*	.	6.6µM*
Cc1ccsc1/C=C/C1=Cc2c(sc(NC(=O)CSc3n[nH]c(N)n3)c2C#N)C(C)(C)C1	-2%	8.3µM*	23%	.
NC(=O)C1CCN(C(=O)CCC(=O)c2ccc(Br)cc2)CC1	2%	-1%	0%	6%
O=S(=O)(NCc1cccnc1)c1ccc2ccccc2c1	2%	10%	0%	44%
CCOc1ccc(NC(=O)CSc2nnnn2C2CC2)cc1S(=O)(=O)N1CCCC1	-7%	15µM*	.	?
CCOC(=O)c1c(NC(=S)N2CCN(C)CC2)sc2c1CCN(C(=O)OCC)C2	0%	12µM*	1%	13µM*
NC(=O)c1ccc(N=Nc2c(O)c3ccccc3[nH]c2=O)cc1	22%	1.5µM*	-3%	2.6µM*
COc1ccccc1-n1c(SCC(=O)Nc2ccccc2C)nc(O)cc1=O	6%	-15%	?	2.6µM*
CS(=O)(=O)c1ccc(Cl)c(NC(=O)CSc2nnc(-c3cccs3)n2N)c1	1%	-10%	.	?
CC(C)CCn1c(CN2CCN(Cc3ccccc3)CC2)nc2c1c(=O)n(C)c(=O)n2C	1%	?	-6%	4.7µM*
COC(=O)c1cc(Nc2cc(C)c3c(O)cccc3n2)cc(C(=O)OC)c1	3%	?	10%	9.3µM*
COc1ccc([C@H]2CC(=O)C=C(c3cccc4c3Oc3ccccc3S4)C2)cc1	-5%	?	.	-2%
COc1ccc(-c2cc(C(F)(F)F)nc(SCCC(=O)NCc3ccccc3)n2)cc1	14%	.	3%	15µM*
CCOc1ccc2nc3c(cc2c1)CN(CCOC)C(=NC)S3	9%	2.1µM*	-3%	?
CN(C)c1ccc(-c2cccc(C3CC=CC4C3C(=O)N(Cc3ccccc3)C4c3ccc(C(F)(F)F)cc3)c2)cc1 (stereo unspecified)	-1%	?	2%	?
N=c1c(C(=O)NC2CCCCC2)cc2c(=O)n3ccccc3nc2n1Cc1ccco1	0%	13%	2%	3.7µM*
O=c1oc(-c2ccc([N+](=O)[O-])cc2)nc2ccccc12	0%	?	.	?
Cc1cc2c(OCC(CNC(C)(C)C)OC(=O)c3ccccc3)cccc2[nH]1 (stereo unspecified)	.	-8%	.	?
CCOC(=O)N1CCN(C(=O)CCn2c(=S)[nH]c3ccsc3c2=O)CC1	-1%	9.3µM*	.	19%
COc1cccc(NC(=O)CN(C)C(=O)c2ccc(-c3ccccc3Cl)o2)c1	-4%	?	-3%	0.29µM*
CC1CCC2C(=O)N(c3ccccc3OC(=O)c3ccccc3F)C(=O)C2C1 (stereo unspecified)	0%	-13%	-2%	25%
OC(c1ccccc1)(c1ccccc1)c1ncc[nH]1	1%	0%	.	23%
SMILES	SARS PLP yeast	Pf growth 96h	NS1 inh	Pf growth 48h
CCCN1C(=O)/C(=C\C=C2/Sc3ccccc3N2CC)SC1=S	2%	49%	-3%	22%
CCOC(=O)C1CCCN(c2c(NCCc3ccc(C)cc3)c(=O)c2=O)C1 (stereo unspecified)	0%	-25%	-3%	?
Cc1ccccc1-n1ncc2c(SCC(=O)NCc3cccs3)ncnc21	0%	5.2µM*	?	-27%
COC(=O)[C@@]1(Cc2ccc(OC)cc2)[C@H]2c3cc(C(=O)N(C)C)[nH]c3C[C@H]2CN1C(=O)c1ccccc1	17%	?	-24%	4.7µM*
O=C(CCC(=O)Nc1ccc(F)cc1)N/N=C/c1cccc(Br)c1	0%	-17%	-5%	29%
COc1ccc(/C(C)=N/NC(=O)c2ccc(CSc3nncn3C)cc2)cc1	0%	4.1µM*	.	?
Nc1cc(Cl)ccc1N1CCCCCC1	0%	-125%[5.75 µM]	.	2.6µM*
